Data: article PMC5540273 (PLoS ONE, 2017)

Key:
Settings in all cases: concentration: 1 μM,replicates: in singlicate; n = 1
[1] = system: PIK3C2G
[2] = system: PIK3CA
[3] = system: PIK3CB
[4] = system: PIK3CD
[5] = system: PIK3CG
[6] = system: T1, PIK4CB
T1 construct: gene PI4KB

[7] = system: PIKFYVE
[8] = system: PIM1
[9] = system: PIM2
[10] = system: PIM3
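Note: KINOMEscan kinase panel screen.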

Compound | %Inh [1] [%] | %Inh [2] [%] | %Inh [3] [%] | %Inh [4] [%] | %Inh [5] [%] | %Inh [6] [%] | %Inh [7] [%] | %Inh [8] [%] | %Inh [9] [%] | %Inh [10] [%]
COC(=O)c1cccc(NC(=O)NC2CCN(c3ccnc(NCc4ccc(F)cc4)n3)CC2)c1 [GSK1379860] | 0 | 0 | 0 | 61 | 0 | 0 | 57 | 0 | 0 | 0
COc1cc2ncn(-c3cc(OCC4CCCCC4)c(C(N)=O)s3)c2cc1OC [GSK204559] | 38 | 0 | 0 | 0 | 5 | 0 | 0 | 0 | 0 | 11
C[C@@H]1CCN(C(=O)N2CCCC2)C[C@@H]1N(C)c1ncnc2[nH]ccc12 | 0 | 2 | 26 | 2 | 14 | 7 | 3 | 0 | 0 | 0
OCCn1cc(-c2cnc3nnn(Cc4ccc5ncccc5c4)c3n2)cn1 | 0 | 0 | 0 | 0 | 0 | 0 | 40 | 1 | 0 | 10
CC(=O)Nc1ccc(-c2cc3ncnc(SCC(=O)O)c3s2)cc1 | 0 | 0 | 26 | 5 | 1 | 0 | 38 | 10 | 48 | 22
COc1cc2c(Nc3ccc(NC(=O)c4ccccc4)cc3)ncnc2cc1OCCCN1CCOCC1 [GSK301329] | 0 | 0 | 0 | 0 | 0 | 0 | 0 | 0 | 0 | 0
O=C1NCCc2[nH]c(-c3ccncc3)cc21 | 0 | 7 | 45 | 0 | 12 | 20 | 38 | 28 | 23 | 37
C[C@@H](Oc1cc(-n2cnc3cc(-c4ccncc4)ccc32)sc1C(N)=O)c1ccccc1Cl [GSK479719] | 0 | 0 | 0 | 0 | 0 | 0 | 27 | 0 | 0 | 0
COc1cc2nccc(Nc3ccc(Oc4ccccc4)cc3)c2cc1OC.Cl [GI261656] | 0 | 0 | 0 | 0 | 0 | 0 | 5 | 0 | 0 | 0
Cn1ccc2ncnc(Oc3ccc(NC(=O)Nc4cccc(C(F)(F)F)c4)c(F)c3)c21 | 0 | 0 | 0 | 0 | 0 | 0 | 13 | 19 | 0 | 8
COc1cccc(CNC(=O)NC2CCN(c3ccnc(Nc4cc(OC)c(OC)c(OC)c4)n3)C2)c1 (stereo not shown) [GSK1379765] | 0 | 0 | 83 | 35 | 0 | 67 | 0 | 0 | 0 | 0
Cn1ccc2ncnc(Oc3ccc(NC(=O)Nc4cncc(C(F)(F)F)c4)c(Cl)c3)c21 | 0 | 0 | 0 | 0 | 0 | 0 | 0 | 3 | 1 | 0
CS(=O)(=O)c1cccc(CNc2nc(Nc3ccc4c(c3)[C@@H]3C[C@@H]4CNC3=O)ncc2C(F)(F)F)c1 | 0 | 0 | 0 | 0 | 0 | 0 | 24 | 0 | 0 | 0
Cl.c1ccc(Oc2ccc(Nc3ccnc4cc(-c5ccc(CN6CCNCC6)o5)ccc34)cc2)nc1 [GW567142] | 0 | 0 | 0 | 0 | 10 | 0 | 0 | 0 | 0 | 2
COc1cc(Nc2nccc(N3CCC(NC(=O)c4cccc(C#N)c4)C3)n2)cc(OC)c1OC (stereo not shown) [GSK1379751] | 0 | 0 | 0 | 0 | 0 | 3 | 9 | 0 | 0 | 0
O=C(Nc1n[nH]c2cc(-c3ccco3)ccc12)C1CC1 [SB-737447] | 17 | 0 | 0 | 0 | 0 | 18 | 1 | 6 | 0 | 22
Cc1cccc2c(-c3ccncc3)c(-c3ccc(F)cc3)nn12.Cl [GW461487] | 0 | 0 | 0 | 0 | 0 | 0 | 0 | 18 | 0 | 0
O=C(Nc1ccccc1)c1cccc(Oc2ccc3nccn3n2)c1 | 6 | 0 | 0 | 11 | 0 | 68 | 0 | 0 | 5 | 0
C[C@@H]1CNc2c(sc3ccc4nc(-c5ccncc5)ccc4c23)C(=O)N1 | 2 | 0 | 0 | 0 | 0 | 0 | 52 | 44 | 69 | 93.1

Compound | %Inh [1] [%] | %Inh [2] [%] | %Inh [3] [%] | %Inh [4] [%] | %Inh [5] [%] | %Inh [6] [%] | %Inh [7] [%] | %Inh [8] [%] | %Inh [9] [%] | %Inh [10] [%]
O=C(Nc1ccc(Oc2ccc3nc(NC(=O)C4CC4)cn3n2)c(F)c1)c1cccn(-c2ccccc2)c1=O | 0 | 0 | 0 | 0 | 0 | 0 | 4 | 5 | 8 | 0
Cn1ccc2ncnc(Oc3ccc(NC(=O)Nc4cc(C(C)(C)C)on4)c(Cl)c3)c21 | 48 | 5 | 8 | 12 | 4 | 0 | 19 | 1 | 0 | 11
Cl.Cl.NC[C@H](CC1CCCCC1)NC(=O)c1ccc(-c2ccnc3[nH]ccc23)s1 [GSK1581428] | 0 | 0 | 0 | 0 | 0 | 0 | 0 | 0 | 0 | 0
CNC(=O)c1ccccc1Nc1nc(Nc2cccc(CS(C)(=O)=O)c2)ncc1C.O=CO [GSK1520489] | 0 | 0 | 0 | 0 | 20 | 12 | 0 | 18 | 0 | 0
COC(=O)Nc1nc2cc(Oc3ccc(NC(=O)Nc4cc(C(F)(F)F)ccc4Cl)cc3)ccc2[nH]1.Cl [GW697465] | 0 | 0 | 16 | 4 | 0 | 0 | 20 | 30 | 0 | 22
Nc1nccc(-c2ccc3c(N)n[nH]c3c2)n1 [GSK1034945] | 0 | 5 | 0 | 3 | 2 | 0 | 0 | 9 | 0 | 7
CSc1nccc(-c2c(-c3ccc(F)cc3)ncn2CCCN2CCOCC2)n1.Cl [SB-217146] | 0 | 17 | 0 | 0 | 0 | 5 | 14 | 35 | 0 | 9
CC(C(=O)NC1CCN(c2ccnc(Nc3ccc(F)cc3)n2)C1)c1ccc(Cl)cc1 (stereo not shown) [GSK1379713] | 0 | 0 | 0 | 15 | 0 | 0 | 9 | 9 | 0 | 0
C[C@@H](Oc1cc(-n2cnc3cc(-c4cnn(C)c4)ccc32)sc1C(N)=O)c1ccccc1Cl [GSK580432] | 0 | 0 | 0 | 32 | 24 | 0 | 61 | 20 | 0 | 18
COc1cccc(OC)c1C(=O)Nc1cccc(-c2nn3ccccc3c2-c2ccnc(Nc3cccc(F)c3)n2)c1 [GSK361065] | 24 | 0 | 0 | 1 | 0 | 0 | 42 | 10 | 0 | 13
FC(F)(F)c1cc(Br)cc(Nc2nccc(-c3cnn4ncccc34)n2)c1 [GW810578] | 25 | 3 | 16 | 51 | 10 | 30 | 10 | 25 | 0 | 23
CC(=O)c1c(-c2ccncc2)[nH]c(-c2ccncc2)c1C [GW493036] | 0 | 0 | 0 | 38 | 0 | 0 | 26 | 11 | 0 | 9
CCN1CCN(CCCC(=O)Nc2n[nH]c3nc(-c4ccc(O)cc4)c(Br)cc23)CC1 [SB-731579] | 16 | 0 | 0 | 44 | 6 | 16 | 14 | 57 | 89 | 72
Cn1ccc2ncnc(Oc3ccc(NC(=O)Nc4cnn(C(C)(C)C)c4)c(Cl)c3)c21 | 8 | 10 | 0 | 14 | 7 | 0 | 0 | 0 | 7 | 0
O=c1[nH]cc(-c2ccc(O)cc2)c2sc(-c3ccncc3)cc12 [GSK1033723] | 20 | 0 | 13 | 39 | 7 | 0 | 0 | 0 | 13 | 0
Cc1nnc(-c2ccc3occ(-c4ccc(S(C)=O)cc4)c3n2)o1 (stereo not shown) | 0 | 0 | 8 | 0 | 0 | 0 | 0 | 0 | 3 | 4
CS(=O)c1ccc(-c2coc3ccc(-c4n[nH]c(=O)o4)cc23)cc1 (stereo not shown) | 49 | 46 | 41 | 35 | 78 | 43 | 64 | 87 | 82 | 84
COC(=O)c1cccc(NC(=O)NC2CCN(c3ccnc(Nc4cc(OC)c(OC)c(OC)c4)n3)C2)c1 (stereo not shown) [GSK1379767] | 0 | 0 | 9 | 35 | 21 | 47 | 28 | 17 | 0 | 0
